Hit rate of the full screen: of about 52,000 compounds, about 4,300 (8.3%) were called active. This is one part of a sample in which actives are shown more often than they occur. Cut-off read from the data, not from the text of the source: active = survival mostly below about 52% (no sharp cut-off); inactive = mostly above about 56%.
What follows are compounds tested on DeltatarO mutant (assay: S. aureus survival, RN4220 and DeltatarO strains – OD600, teichoic acid synthesis inhibitors, primary screen (AID 463173)). Conditions: S. aureus RN4220 wild type/DeltatarO growth, OD600, 18 h, stronger effect = lower value, screened at 18.75 µg/mL (by protocol).

Row | SMILES | survival
1 | COc1ccc(-c2nn(-c3ccccc3)cc2C2NC(=O)NC(C)=C2C(=O)OC(C)C)cc1Cl (stereo unspecified) | 106% (inactive)
2 | COCC(=O)Nc1c(C(=O)Nc2ccc(C)cc2)oc2ccccc12 | 86% (inactive)
3 | Cc1ccc(Cn2c(CNC(=O)c3ccc(Cl)c([N+](=O)[O-])c3)nc3cccnc32)cc1 | 88% (inactive)
4 | CCOc1ccc(OCC)c(NS(=O)(=O)c2ccc3c(c2)CCCN3C(C)=O)c1 | 73% (inactive)
5 | Cc1ccc(CS(=O)(=O)c2ncc(Cl)c(C(=O)Nc3nc4ccc(F)cc4s3)n2)cc1 | 9% (active)
6 | Oc1c(C(c2ccccc2Cl)N2CCCC2)sc2nc(-c3ccco3)nn12 (stereo unspecified) | 83% (inactive)
7 | N#C/C(=C\c1ccc(-c2cc(Cl)ccc2Cl)o1)C(=O)Nc1ccccc1C(=O)O | 37% (active)
8 | COc1ccc(CCC(=O)NCCc2csc(-c3cccc(F)c3)n2)cc1 | 83% (inactive)
9 | CCN(Cc1ccccc1)C(=O)Cn1c(=O)cc(C)c2c(C)nn(-c3cccc(F)c3)c21 | 72% (inactive)
10 | CCOc1ccc(NC(=O)C2CCN(S(=O)(=O)c3ccc4c(c3)oc(=O)n4C)CC2)cc1 | 91% (inactive)
11 | Oc1c(C(c2ccccc2)N2CCN(Cc3ccccc3)CC2)sc2nc(-c3ccco3)nn12 (stereo unspecified) | 37% (active)
12 | CC(=O)Nc1cccc(-c2nc3ccccc3o2)c1 | 107% (inactive)
13 | COc1ccc(CCNC(=S)N(Cc2ccco2)Cc2cc3cc(OC)c(OC)cc3[nH]c2=O)cc1OC | 73% (inactive)
14 | Cc1ccc2c(=O)cc(C(=O)N(Cc3ccc(N(C)C)cc3)C3CCS(=O)(=O)C3)oc2c1 (stereo unspecified) | 115% (inactive)
15 | CC(=O)Nc1ccc(N(C(=O)Cn2nnc3ccccc32)C(C(=O)NCc2ccccc2)c2ccc(C)cc2)cc1 (stereo unspecified) | 38% (active)
16 | CC(=O)Nc1cc(C(=O)NCc2ccc(F)cc2)ccc1Sc1ccc(C)cc1 | 94% (inactive)
17 | CCN(CC)C(=O)Cn1cc(C(=O)C(C)C)c2ccccc21 | 87% (inactive)
18 | CCOC(=O)c1cc2c(=O)n3ccccc3nc2n(Cc2ccco2)c1=NC(=O)c1ccc(C)c(C)c1 | 34% (active)
19 | CCCn1c(=NC(=O)c2c(-c3c(F)cccc3Cl)noc2C)c(C(=O)OCC)cc2c(=O)n3ccccc3nc21 | 164% (inactive)
20 | c1ccc2[nH]c(CN3CCCCC3)nc2c1 | 59% (inactive)
21 | O=C(c1ccccc1Cl)N1CCN(CCc2ccccn2)CC1 | 52% (inactive)
22 | CCNC(=O)C1CCN(S(=O)(=O)c2ccc3c(c2)CCCN3C(C)=O)CC1 | 99% (inactive)
23 | CSc1cccc(NC(=O)Cn2ncn3c(cc4ccccc43)c2=O)c1 | 65% (inactive)
24 | O=C(Nc1cccc(Cl)c1)N1CCSc2ccccc21 | 79% (inactive)
25 | Cc1ccc(C2Nc3ccccc3-n3c(-c4ccccc4)c4c(=O)n(C)c(=O)n(C)c4c32)cc1 (stereo unspecified) | 41% (active)
26 | O=C(Nc1ccc(-n2nncc2-c2ccccc2)cc1)c1cccc(F)c1 | 129% (inactive)
